TGFb inhibitor = inhibitors of TGF-b signaling; HepG2 CAGA-GFP TGF-b/SMAD3 reporter, GFP fluorescence, 18 h; TGF-beta stimulated, 500 pg/mL final; Potency, µM (series often up to 46.1 µM), without a hit: at the highest dose activity, negative = inhibition, hits mostly inhibitors; 1.2% of 410,000 active; AID 588855; note: potency is the fitted concentration of half-maximal effect; % is set by controls: 0 for no effect and ±100 for the full control effect; nearly all actives have a fitted effect of over 65% in size
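Using HEPG2 CAGA-GFP reporter cells at 1000 cells/well, we pinned test compounds, stimulated with recombinant TGF-beta (500 pg/mL final) and measured total well GFP after 18 h.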
TDP1 cell noCPT = qHTS for Inhibitors of human tyrosyl-DNA phosphodiesterase 1 (TDP1): qHTS in cells in absence of CPT; DT40 Tdp1-/- hTDP1 cells, no CPT, ATP luminescence, 48 h; Potency, µM (series often up to 46.2 µM), for inactives: at the top dose activity change, negative = growth inhibition, usual class: inhibitors; 15% of 420,000 active; AID 686978, 2013; note: potency is the fitted concentration of half-maximal effect; % is set by controls: 0 for no effect and ±100 for the full control effect; nearly all actives have a fitted effect of over 55% in size
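No-CPT arm: Tdp1-/-;hTDP1 DT40 cells (400/well) plus compounds, incubated ≥48 hr at 37 °C. Readout CellTiter-Glo luminescence.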
HepG2 tox = HepG2 cytotoxicity, counter-screen for TGF-b inhibitors. HepG2 CAGA-GFP viability, ATP luminescence, 18 h. Potency, µM (top dose mostly 46.1 µM), for inactives: at the top dose activity change, negative = cytotoxicity, hits mostly cytotoxic. 0.76% of 410,000 active. AID 588856; note: potency is the fitted concentration of half-maximal effect
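HepG2 CAGA-GFP cells (1000/well, DMEM with 1% FBS) received compound, then TGF-beta at 500 pg/mL final, and were incubated 18 hours at 37 degrees C. Viability was read by CellTiter-Glo luminescence. Media-only wells were set as complete cell-killing and DMSO as no toxicity.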
TDP1 block = TDP1 (human) enzyme inhibition; Q9NUW8; recombinant TDP1, AlphaScreen DNA substrate cleavage; Potency, µM (top dose mostly 130 µM), without a hit: at the top dose activity change, negative = inhibition, most hits filed as inhibitors; 0.28% of 350,000 active; note: potency is the fitted concentration of half-maximal effect; % is set by controls: 0 for no effect and ±100 for the full control effect; nearly all actives have a fitted effect of over 40% in size
Target sequence (Q9NUW8 whole entry, looked up): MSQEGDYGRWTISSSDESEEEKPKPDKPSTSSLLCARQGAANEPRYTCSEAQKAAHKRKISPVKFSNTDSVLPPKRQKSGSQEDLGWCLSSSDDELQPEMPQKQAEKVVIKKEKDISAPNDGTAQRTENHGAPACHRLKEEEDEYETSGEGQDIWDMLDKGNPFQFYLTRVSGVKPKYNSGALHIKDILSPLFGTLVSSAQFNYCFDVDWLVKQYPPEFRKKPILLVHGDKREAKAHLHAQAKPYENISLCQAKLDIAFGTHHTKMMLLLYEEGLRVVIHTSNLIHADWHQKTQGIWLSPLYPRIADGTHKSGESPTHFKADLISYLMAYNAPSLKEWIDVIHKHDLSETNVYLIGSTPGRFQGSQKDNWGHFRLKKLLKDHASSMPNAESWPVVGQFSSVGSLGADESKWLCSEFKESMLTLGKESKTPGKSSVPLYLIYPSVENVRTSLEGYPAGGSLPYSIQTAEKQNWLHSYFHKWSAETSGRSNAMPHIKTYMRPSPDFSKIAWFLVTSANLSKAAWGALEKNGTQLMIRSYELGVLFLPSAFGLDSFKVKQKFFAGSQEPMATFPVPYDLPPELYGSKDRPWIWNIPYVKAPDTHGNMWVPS
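Compounds were preincubated with Tdp1 (1 nM final) for 15 min at room temperature before substrate (15 nM final) started a 5 min reaction; beads (10 ug/ml final) were then added for 10 min before AlphaScreen detection.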
IL1B secr inh = inhibitors of inflammasome signaling (IL-1 beta secretion) | THP-1 LPS/ATP IL-1B secretion, AlphaLISA, 16 h; stronger effect = lower value | activity change, % at 57.5 µM | 4.7% of 360,000 active; in the data active = activity change below about -50%; inconclusive = mostly about -30% to -49%; note: % is set by controls: 0 for no effect and ±100 for the full control effect
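Secreted IL-1B measured by AlphaLISA bead assay after 16 h compound exposure of THP-1 cells; compounds (final up to 57.5 uM) added 1 h before LPS (250 ng/mL) and ATP (1.25 mM) stimulation; lower signal means less secretion.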
DT40 TDP1 CPT = growth inhibition of DT40 Tdp1-/-;hTDP1 cells with camptothecin (screen for TDP1 inhibitors). Potency, µM (doses to about 46.2 µM), for the others: at the top dose activity change, negative = growth inhibition, hits mostly inhibitors. chicken DT40 Tdp1-/-;hTDP1 cells + 20 nM CPT, ATP luminescence, 48 h. 12% of 420,000 active; note: potency is the fitted concentration of half-maximal effect; % is set by controls: 0 for no effect and ±100 for the full control effect; nearly all actives have a fitted effect of over 55% in size
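Chicken DT40 Tdp1-/- cells stably complemented with human TDP1 were seeded at 400 cells/well in medium containing 20 nM camptothecin, exposed to pin-transferred compounds, and grown at 37 °C for at least 48 hr. Viability was read as ATP luminescence.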
Active calls of the source: *; ? = inconclusive; · = no result shown; [ ] = another dose, or the depositor's remark. Rows were chosen to be rich in hits. Some 18% of all compounds tested hit in one or more screens of this group. Unless noted, calls come from the whole dose curve; as a rule, active = well fitted curve in the direction sought with a large enough effect; inconclusive = small, poorly fitted or top-dose-only effect, or another doubt; inactive = no such curve, though single readings can be large; an effect the other way counts as inactive or inconclusive.

SMILES	TGFb inhibitor	TDP1 cell noCPT	HepG2 tox	TDP1 block	IL1B secr inh	DT40 TDP1 CPT
CC1CC(C)CN(C(=O)C(C)N(C)CC(=O)Nc2ccc(F)cc2)C1 (centres undefined)	-2%	?	6%	0%	12	-28%
Cc1ccc(C)c(N(CC(=O)NC2CCCC2)S(=O)(=O)c2ccccc2)c1	-7%	8.2µM*	-5%	1%	?	12µM*
Cc1ccc(OCc2cc(C(=O)N(C)Cc3cnn(-c4ccccc4C)c3)no2)cn1	-20%	18µM*	-21%	4%	-9	12µM*
CCC(=O)C1CCCN(C(=O)c2cccc(OC3CCN(S(C)(=O)=O)CC3)c2)C1 (centres undefined)	0%	-7%	-5%	·	-8	-26%
COc1ccc(Nc2nc3cc(-c4ccccc4C)sc3c(=O)n2C)cc1OC	?	?	-8%	·	?	?
C=CCOC(=O)C1=C[C@@H](c2ccc(C(F)(F)F)cc2)C[C@@H](OCc2ccc(CO)cc2)O1	-8%	?	-22%	·	13	?
COc1ccc(N2CCN(C(=O)CCCCn3c(=O)[nH]c4ccsc4c3=O)CC2)cc1	-4%	26µM*	-24%	1%	15	?
CCOC(=O)c1cccc(NC(=O)CCn2c(-c3ccc(F)cc3)cc(C(=O)OCC)c2C)c1	-8%	13µM*	-25%	6%	·	21µM*
CC(=O)Nc1ccc(CNc2nc(NC(C)C)nc3ccsc23)cc1	-7%	-24%	-15%	·	-90*	0%
C/C(=N\NC(=O)C1(C)CC1(Br)Br)c1ccc([N+](=O)[O-])cc1 (centres undefined)	-14%	?	-22%	6%	0	16%
C/C(CCC(=O)OC[C@@H]1O[C@H](C#Cc2ccccc2)C=C[C@@H]1Oc1ccc(C)cc1)=N/O[C@@H](C)CN1CCCc2nc(C)c(C)cc21	·	·	·	11%[21 µM]	·	·
CCOC(=O)c1nnsc1Nc1ccc(C)c(C)c1	0%	?	-10%	5%	24	-13%
S=C(NCc1cccs1)Nc1cccc2ccccc12	27%	-18%	0%	0%	?	6%
C=C1CC[C@@H]2[C@](C)(CO)[C@H](O)CC[C@@]2(C)[C@@H]1C/C=C1/C(=O)OCC1O (some centres undefined)	40%	8.2µM*	-12%	·	-87*	15µM*
O=C(NNC(=O)c1cc(-c2ccncc2)nc2ccccc12)c1cccc(Cl)c1	0%	-24%	-23%	·	7	-9%
O=C(O)c1ccccc1-c1ccccc1C(=O)Nc1ccc2c(c1)oc(=O)c1ccccc12	-2%	13µM*	7%	·	?	?
CC(C)NC(=O)C1(C)CCN1Cc1ccc(C(F)(F)F)cc1 (centres undefined)	-16%	?	-14%	·	2	?
CCSc1nc2sc3c(c2c(=O)n1-c1ccccc1C)CCN(C)C3	-3%	29µM*	4%	·	-18	?
CCn1cc(CNC(=O)c2cc(-c3cc(OC)ccc3OC)nc3ccccc23)c(C)n1	0%	23µM*	-1%	1%	5	?
CN(NC(=O)C(=O)NCc1ccco1)C(=O)Nc1ccc(Cl)cc1	-5%	?	-4%	·	-2	?
COc1ccc(CC(=O)Nc2cccc(/C(C)=N/NC(=O)C3(C)CC3(Br)Br)c2)cc1 (centres undefined)	-24%	?	-71%	5%	26	16µM*
Cc1sc(NC(=O)c2ccco2)c(C(c2ccc(F)cc2)N2CCN(C)CC2)c1C (centres undefined)	16µM*	?	11µM*	5%	-71*	?
CC(C)(C)OC(=O)NCCc1onc(-c2ccccc2F)c1C(=O)O	5%	4%	-2%	·	-11	-18%
O=C(Cc1ccccc1)N1CCCC1c1ccccc1 (centres undefined)	-4%	?	-6%	7%	32	16µM*
CC1(C(=O)NCc2ccccc2)CSCC(=O)N1Cc1ccco1 (centres undefined)	·	-14%	·	·	13	-5%
SMILES	TGFb inhibitor	TDP1 cell noCPT	HepG2 tox	TDP1 block	IL1B secr inh	DT40 TDP1 CPT
Cc1ccc(-c2cc(-c3ccc(F)cc3)n[nH]2)c(O)c1	3%	?	-52%	5%	-61*	?
C=C(C)CSc1nc2sc3c(c2c(=O)n1-c1ccccc1)CCN(C)C3	-2%	29µM*	1%	·	-24	?
COc1cc([N+](=O)[O-])ccc1NC(=O)NNC(=O)C(C)Oc1ccc(F)cc1F (centres undefined)	-9%	?	12%	2%	11	?
COc1ccc(/C=C(/C#N)c2nc(-c3ccc(-c4ccccc4)cc3)cs2)cc1OC	32%	12µM*	1%	-1%[12.3 µM]	·	?
CCc1ccccc1NC(=O)Cn1c(=O)n(-c2ccc(C)cc2)c(=O)c2c1c1cc(C)ccc1n2C	1%	-1%	-2%	10%	·	-4%
COC(=O)C1C(=O)C(C(=O)/C=C/c2ccco2)C(=O)CC1(C)C (centres undefined)	·	4%[9.04 µM]	·	-5%	·	5%[9.04 µM]
C[C@@H]1CN([C@@H](C)CO)C(=O)c2cc(NC(=O)c3ccccc3)ccc2O[C@@H](C)CCCCO[C@@H]1CN(C)S(=O)(=O)c1ccc(F)cc1	-18%	21µM*	-78%	·	-18	?
CCOc1ccc(N(C(C)C(=O)N/N=C(\C)c2cccc(NC(=O)c3ccccc3)c2)S(C)(=O)=O)cc1 (centres undefined)	0%	18µM*	7%	6%	?	18µM*
